# High-throughput results: PubChem BioAssay, National Center for Advancing Translational Sciences (NCATS)
# HP1b binding inh: HP1-beta chromodomain-methylated histone interaction inhibition; AlphaScreen HP1-beta / biotin-H3K9me3 peptide binding; Potency, µM (titrated, usually from 114 µM), for inactives: at the top dose activity change, negative = inhibition, actives largely listed as inhibitors; 390,000 compounds, 0.56% hits; AID 540317; P83916; note: nearly all actives have a fitted effect of over 70% in size
# Target sequence (P83916 whole entry, looked up): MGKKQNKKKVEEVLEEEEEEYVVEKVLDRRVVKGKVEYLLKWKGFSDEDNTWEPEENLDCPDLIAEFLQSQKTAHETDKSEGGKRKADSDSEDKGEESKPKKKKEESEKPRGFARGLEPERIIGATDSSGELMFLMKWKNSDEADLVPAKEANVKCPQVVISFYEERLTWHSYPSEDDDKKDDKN
#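 HP1-beta protein (50 nM final) preincubated 30 min at room temperature with biotinylated H3(1-18)K9me3 peptide (50 nM) in PBS pH 7.4, 0.01% Tween-20, then compound added for 30 min. AlphaScreen streptavidin donor/nickel chelate acceptor beads (10 ug/mL final), 30 min dark, luminescence read.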
# BAZ2B block: blocks human BAZ2B | AlphaScreen BAZ2B-H3K14Ac peptide displacement | Potency, µM (highest dose often 114 µM), inactives show at the highest dose activity change, negative = inhibition, hits mostly inhibitors | Q9UIF8 | 360,000 compounds, 4.4% hits; note: % is set by controls: 0 for no effect and ±100 for the full control effect; nearly all actives have a fitted effect of over 60% in size
#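 Complex of BAZ2B and biotin-H3K14Ac (50 nM apiece) forms over 30 min at RT, then faces library compounds up to 110 uM for another 30 min; AlphaScreen beads added, 20 min dark incubation, luminescence read.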
# JMJD2A Tudor: inhibitors of human JMJD2A Tudor domain; AlphaScreen JMJD2A-Tudor / H3K4me3 peptide binding; Potency, µM (doses to about 114 µM), without a hit: top-dose activity change, negative = inhibition, actives largely listed as inhibitors; 390,000 compounds, 4.4% hits; note: % is set by controls: 0 for no effect and ±100 for the full control effect; nearly all actives have a fitted effect of over 50% in size
# G9a block: inhibitors of human histone lysine methyltransferase G9a | Q96KQ7 | G9a H3K9 monomethylation, AlphaScreen, 2 h | Potency, µM (highest dose often 102 µM), for the others: top-dose activity, negative = inhibition, most hits filed as inhibitors | 350,000 compounds, 8.8% hits | AID 504332; note: % is set by controls: 0 for no effect and ±100 for the full control effect; nearly all actives have a fitted effect of over 75% in size
# Target sequence (Q96KQ7 913-1193 limits assumed): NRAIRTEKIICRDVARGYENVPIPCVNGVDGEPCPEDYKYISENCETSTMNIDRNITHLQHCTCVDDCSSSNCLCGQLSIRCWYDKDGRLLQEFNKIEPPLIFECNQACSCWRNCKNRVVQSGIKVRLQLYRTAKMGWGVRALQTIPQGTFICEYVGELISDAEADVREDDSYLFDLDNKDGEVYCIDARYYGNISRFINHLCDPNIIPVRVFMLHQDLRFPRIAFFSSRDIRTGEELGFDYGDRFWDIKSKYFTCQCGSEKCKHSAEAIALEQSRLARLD
#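 Using a bead-based AlphaScreen, monomethylated H3K9 product from 2 h room-temperature reactions (G9a 20 nM, peptide 500 nM, SAM 20 uM) was detected with 0.5 ug/mL rabbit anti-H3K9me1 antibody.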
# L3MBTL1 inh: L3MBTL1 (human) inhibition. Q9Y468. AlphaScreen L3MBTL1–H3K9me1 peptide binding. Potency, µM (titrated, usually from 57.1 µM), without a hit: top-dose activity, negative = inhibition, hits mostly inhibitors. 230,000 compounds, 0.66% hits; note: % is set by controls: 0 for no effect and ±100 for the full control effect; nearly all actives have a fitted effect of over 60% in size
#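 AlphaScreen assay: L3MBTL1 (50 nM final) was preincubated 30 min at room temperature with biotinylated H3(1-15)K9me1 peptide (75 nM final), then 30 min with library compounds; streptavidin donor and nickel chelate acceptor beads (10 ug/mL final) added, 30 min dark.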
# Sfp PPTase inh: Sfp phosphopantetheinyl transferase inhibition; Q9F4F7; Biochemical Sfp PPTase activity, qHTS; Potency, µM, inactives show largest response in the series, negative = inhibition, most hits filed as inhibitors; 310,000 compounds, 3.5% hits; AID 1490;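 note: the enzyme is Sfp with the accession as filed and its product quenches rhodamine fluorescence; 0% = enzyme reaction without inhibitor and -100% = no enzyme wells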
#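 After 15 min at room temperature with compound, 15 nM Sfp received 5 uM rhodamine-CoA plus 12.5 uM BHQ-2-ybbR (50 mM Hepes pH 7.6, 10 mM MgCl2). Rate came from the fluorescence difference over 30 min, ex 525/em 598 nm.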
# * hit, by the source's call; ? = inconclusive; · = no result shown; ! = not active in a repeat; [ ] = dose if it differs, or a comment. Most compounds without a hit are left out; they make up all but 12% or so of the library. Calls come from the whole dose curve; as a rule, active = well fitted curve in the direction sought with a large enough effect; inconclusive = small, poorly fitted or top-dose-only effect, or another doubt; inactive = no such curve, though single readings can be large; an effect the other way counts as inactive or inconclusive. Potency is the fitted concentration of half-maximal effect.
SMILES,HP1b binding inh,BAZ2B block,JMJD2A Tudor,G9a block,L3MBTL1 inh,Sfp PPTase inh
O=C1c2ccccc2C(=O)C1c1nccc2ccccc12,56%,5%,-30%,-3%[12.7 µM],·,12%
CCN(CC)C(=O)c1ccc2c(c1)N(Cc1c(F)cccc1Cl)C(=O)c1ccccc1S2,23%,·,-22%,-18%[59 µM],·,·
COc1cc(/C=C2\C(=O)NN(c3ccccc3)C2=O)cc([N+](=O)[O-])c1O,?,56µM*,89µM*,16µM*,·,?
COc1cccc(CNc2ncnc3cc(Cl)ccc23)c1,34%,-11%,-3%,-1%[59 µM],13%,-23%
COc1ccc(N2CCN(c3cc(C)c4ccc(O)cc4n3)CC2)cc1,16%,45µM*,?,?,?,11%
O=c1[nH]c2ccc(NC(=S)Nc3ccccc3)cc2[nH]1,-14%,14%,-9%[57.1 µM],45µM*,·,?
COc1ccccc1C(=O)Nc1nc2cc3c(cc2s1)OCO3,72%,-2%,1%[11.4 µM],36%,·,10%
CN(C)c1ccc(CNC(=O)CCS(=O)(=O)c2ccc3c(c2)n(C)c(=O)c(=O)n3C)cc1,-27%,?,?,18µM*,?,4%
CC(C)n1c(O)c(N=NC(=O)c2ccccc2NS(=O)(=O)c2cccs2)c2ccccc21,-3%,?,14µM*,-16%[59 µM],1%,7%
Cc1ccc(S(=O)(=O)N[C@@H]2COC(=O)C/C=C\[C@H](C)COC(=O)N[C@@H](C)C(=O)C/C=C\[C@H]2C)cc1,·,·,·,·,·,14%
COc1ccc(-n2c(Cc3cccn3C)nnc2SCC(=O)N2CCCc3ccccc32)cc1,-13%,?,?,45µM*,-2%,-12%
O=C(NCCc1ccccc1)c1cnc2ccccc2n1,19%,10%,-19%,25%,·,3%
O=C(COc1ccc2ccccc2c1)NC1CC(=O)N(c2ccccc2)C1 (configuration not stated),30%,4%,-19%,36%[59 µM],·,·
CCOC(=O)c1c(NC(=O)c2cccs2)sc(C(=O)N(C)C)c1C,-13%,2%,-8%,?,·,?
COc1ccc(-c2csc(=Nc3ccccc3)n2CCO)cc1F,?,50µM*,40µM*,16µM*,·,·
CCCC(=O)NCCc1c(I)[nH]c2ccc(OC)cc12,·,·,·,-29%[59 µM],·,-5%
Cc1ccc(N2C(=O)C3Sc4[nH]c(=O)sc4C(c4ccccc4)C3C2=O)cc1 (configuration not stated),6%,50µM*,-34%,51%[0.501 µM],-6%,-4%
CCc1ccc(NC(=O)C(CC)n2c(=O)c(C(F)(F)F)nc3ccccc32)cc1 (configuration not stated),32%,2%,3%,2%[59 µM],·,·
O=C1CCCC(C(C(=O)OCc2ccccc2)C(=O)OCc2ccccc2)C1 (configuration not stated),·,·,·,·,·,-5%
CCC(C)(C)NC(=O)C1CCN(S(=O)(=O)c2c(C)noc2/C=C/c2ccc(C)cc2)CC1,12%[57 µM],1%,-18%,11%[59 µM],·,·
COc1ccc(N2CC(C(=O)Nc3nnc(SCC(=O)NCc4ccco4)s3)CC2=O)cc1 (configuration not stated),-5%,50µM*,?,45µM*,·,50µM*
COc1ccc(-n2c(Cc3cccn3C)nnc2SCC(N)=O)cc1,44%,-13%,-21%,50µM*,6%,?
COc1ccc(-n2cc(-c3ccccc3)c3c(NN4CCOCC4)ncnc32)cc1,?,?,?,50µM*,·,2%
CCOc1ccccc1NC(=O)c1c(NCc2sccc2C)sc2c1CCCCC2,4%,?,?,10µM*,·,·
COc1cc(/C=C(/C#N)c2ccc(F)cc2)ccc1OCc1ccc(C(=O)O)o1,42%,-34%,-26%,?,·,-1%
SMILES,HP1b binding inh,BAZ2B block,JMJD2A Tudor,G9a block,L3MBTL1 inh,Sfp PPTase inh
CCC1CCCCN1C(=O)Cn1c(=O)n(CC2CCC(C(=O)NC)CC2)c(=O)c2sccc21 (configuration not stated),65%,3%,-7%,10%[59 µM],·,·
C=CCc1cccc2cc(C(=O)N3CCN(C(=O)c4ccco4)CC3)c(=O)oc12,28%,6%,-3%,45µM*,-2%,1%
NC(=O)CC(NC(=O)Cc1ccc(Br)cc1)c1ccc(NC2CCN(Cc3ccccc3)CC2)c([N+](=O)[O-])c1 (configuration not stated),24%,-28%,-19%,?,1%,15%
COc1ccccc1CNC(=O)Cn1c(=O)oc2ccccc21,14%,0%,-15%,5%[59 µM],·,·
CCCCCNC(=O)c1ccc2c(=O)n(CCc3ccccc3)c(=O)[nH]c2c1,24%,2%,0%,2%[59 µM],·,·
Cc1cc(C)cc(NC(=O)c2cnn(-c3ccccc3)c2C2CCNCC2)c1,18%,-27%,-22%,40µM*,10%,6%
